ALR H2O2 inh: human ALR oxidase inhibition via reduced H2O2 | P55789 | purified ALR, DTT oxidation, H2O2 HRP-luminol luminescence | inhibition, % (test concentration not listed) | hit rate 3.8% among 290,000 | AID 485317;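 active = mean replicate inhibition above about 79%, with every replicate also reaching it, limit read from the data; inconclusive = only one of the two criteria met; inactive = mean below limit and not every replicate reaching it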
CHT PAM: allosteric activators of human choline transporter CHT; Q9GZV3; CHT-expressing cells, membrane potential dye, choline EC20; stronger effect = higher value; LV-AA mutant CHT in HEK293 cells; B-score at 10 µM; hit rate 0.49% among 310,000;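 active = initial fluorescence not abnormally high and integrated response B-score, plate-corrected, over 3 SD above library mean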
Target sequence (Q9GZV3 whole entry, looked up): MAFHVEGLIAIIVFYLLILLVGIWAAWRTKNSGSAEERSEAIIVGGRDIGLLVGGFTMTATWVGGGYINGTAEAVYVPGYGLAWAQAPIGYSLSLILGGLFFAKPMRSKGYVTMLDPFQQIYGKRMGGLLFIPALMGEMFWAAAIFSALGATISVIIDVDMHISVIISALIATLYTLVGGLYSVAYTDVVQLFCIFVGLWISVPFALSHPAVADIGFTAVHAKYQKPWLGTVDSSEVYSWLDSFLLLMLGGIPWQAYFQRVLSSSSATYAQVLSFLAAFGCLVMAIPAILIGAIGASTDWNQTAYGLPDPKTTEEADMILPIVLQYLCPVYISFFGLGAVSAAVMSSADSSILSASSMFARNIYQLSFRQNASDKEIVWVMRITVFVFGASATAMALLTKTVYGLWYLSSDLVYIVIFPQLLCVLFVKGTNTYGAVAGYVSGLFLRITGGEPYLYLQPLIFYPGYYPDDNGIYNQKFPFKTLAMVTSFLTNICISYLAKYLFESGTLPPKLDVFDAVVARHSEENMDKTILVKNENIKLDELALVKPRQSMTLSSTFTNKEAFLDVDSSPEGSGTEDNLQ
PREPL inh: inhibitors of human prolyl oligopeptidase-like enzyme PREPL | Q4J6C6 | recombinant PREPL, fluorescence polarization activity-based probe | inhibition, % at 5.96 µM | hit rate 0.68% among 320,000; in the data active = inhibition above about 43%
CHT block: inhibitors of human choline transporter CHT | hit rate 0.86% among 310,000 | CHT-expressing cells, membrane potential dye, choline response; stronger effect = lower value | B-score at 10 µM | Q9GZV3;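 active = B-score over 3 SD under the library average, and starting fluorescence ratio not unusually high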;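 also: choline stimulus applied at its EC90 after an EC20 pre-addition; B-score computed on integrated fluorescence ratio after choline addition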
AI-2 QS modul: modulates the Vibrio harveyi AI-2 quorum sensing system | Vibrio harveyi JMH597 AI-2 luminescence/OD600 ratio, 9 h; stronger effect = lower value; strain lacks LuxN and CqsS sensors; 0 = neutral-control median | activity change, % at 7.5 µM | hit rate 0.4% among 300,000 | AID 2094; in the data active = activity change below about -75%, passing the limit was not always enough; inconclusive = no clear call, values can overlap the other calls;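 also: luminescence divided by OD600 gain over 9 h not by final OD600 alone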
Large screens that a line does not name were inactive. Sampled rows, rich in hits. Any-hit rate of the full collection: about 5%.

C=CCOC(=O)C1=C[C@@H](c2ccccc2)[C@H](CCCO)[C@@H](OCC)O1	none
CCCCn1c(N)c(N(CCOC)C(=O)COC(=O)COc2ccc(CC)cc2)c(=O)[nH]c1=O	none
CCCCn1c(N)c(N(CCOC)C(=O)CN(C)CC(=O)Nc2ccc(Cl)c(Cl)c2)c(=O)[nH]c1=O	none (no result: CHT PAM, CHT block, AI-2 QS modul)
CNCc1ccccc1Sc1ccc(O)c(O)c1	ALR H2O2 inh 99
NC(=O)C1CCN(C(=O)COc2ccc(Nc3ccccc3)cc2)CC1	ALR H2O2 inh 99
COC(=O)c1ccc(C2C(C#N)=C(N)Oc3cc(N)ccc32)cc1 (centres undefined)	ALR H2O2 inh 97
CC(C)c1ccc(NC2CCCN(C(=O)c3ccoc3)C2)cc1 (centres undefined)	ALR H2O2 inh 99
COc1cc(C(=O)N/N=C/c2ccc(OC(=O)c3ccccc3)c(OC)c2)ccc1O	none (no result: PREPL inh)
C/C(=N\Nc1nc(C)cc(C)n1)c1ccc(C)o1	ALR H2O2 inh 91
Cc1ccc(C)c(NC(=O)CCc2nnc3ccc(N4CCCC4)nn23)c1	none
CCN(CC)CCCN(Cc1cc2cc3c(cc2[nH]c1=O)OCO3)C(=S)Nc1ccccc1OC	none
CCn1ncc(CN2CCN(Cc3cccc(OC)c3)C(CCO)C2)c1C (centres undefined)	none
O=C(CN1C(=O)NC2(CCCCC2)C1=O)Nc1cccc(S(=O)(=O)N2CCCC2)c1	none (no result: ALR H2O2 inh, CHT PAM, CHT block, AI-2 QS modul)
CN1CCN(Cc2cc(COCc3ccccc3)c3cccnc3c2O)CC1	PREPL inh 47 (no result: ALR H2O2 inh)
CCOC(=O)[C@H]1[C@H]2COc3ccc(Br)cc3[C@@H]2N2C(=O)N(c3ccccc3)C(=O)[C@@]12C	none (no result: CHT PAM, CHT block, AI-2 QS modul)
O=C(Nc1ccc(S(=O)(=O)Nc2ncccn2)cc1)C1=COCCO1	ALR H2O2 inh 97
C(#Cc1ccccc1)C[N+]1(CC#Cc2ccccc2)CCCCC1	none
Cc1cccn2cc(-c3ccc(F)cc3)nc12	ALR H2O2 inh 96
CC(C)Cc1c(O)nc(SCC(=O)N2CCCCCC2)[nH]c1=O	ALR H2O2 inh 97
Cc1ccc(S(=O)(=O)N2CCOCC2)cc1C(=O)NCc1ccccc1CN1CCCC1	none (no result: CHT PAM, CHT block, AI-2 QS modul)
CCOC(=O)/C=C/c1nc(C(=O)OCC)c(C)c(=O)[nH]1	ALR H2O2 inh 97
Cn1cccc1/C=C1\SC(=Nc2ccc(O)cc2)NC1=O	ALR H2O2 inh 99
CCOc1ccc(-c2nc(CSCC(=O)NC3CC3)c(C)o2)cc1	ALR H2O2 inh 99
CC(C)(C)OC(=O)C[C@@H]1C/C=C\C[C@@H](CC(=O)N(CCO)Cc2ccccc2)C(=O)N[C@H](C(C)(C)C)COC1=O	none (no result: CHT PAM, CHT block, AI-2 QS modul)
CCOc1cc(C(=O)N(C)CC(=O)Nc2cccc3ccccc23)ccc1OC	none (no result: CHT PAM, CHT block, AI-2 QS modul)
O=S(=O)(c1ccc(SCc2cccc(Cl)c2)nc1)N1CCCC1	none (no result: CHT PAM, CHT block, AI-2 QS modul)
CCN1C(=O)/C(=C/c2ccc(N3CCCC3)cc2)NC1=S	ALR H2O2 inh 97
Cc1cc(-c2cccc([N+](=O)[O-])c2)nc2ccccc12	none
Cc1cc(NC(=O)CN2CCN(C/C=C/c3ccccc3)CC2)c([N+](=O)[O-])cc1C	none
COCCNC(=S)N(CCc1c(C)[nH]c2ccccc12)Cc1cccnc1	ALR H2O2 inh 97
CSc1nc(/C=C2\C=Nc3ccccc32)c(O)n1C	ALR H2O2 inh 85
CC(C)c1ccc(NC2CCCN(C(=O)CC3CCCC3)C2)cc1 (centres undefined)	ALR H2O2 inh 79
Cc1cccc(NC(=O)Nc2cnccn2)c1	none
COc1ccc(/C=N/NC(=S)Nc2cccc(C(=O)O)c2)cc1	none
COc1cc2cc(CCCOC(=O)c3ccc(F)cc3)oc(=O)c2cc1OC	none (no result: CHT PAM, CHT block, AI-2 QS modul)
COc1ccc(NC(=O)CSc2nncn2C)cc1	none (no result: ALR H2O2 inh)
O=C(O)C1=CC[C@@H](c2ccc(Cl)cc2)N(S(=O)(=O)c2ccc(Cl)cc2)[C@H]1c1ccc(Br)cc1	none (no result: ALR H2O2 inh, CHT PAM, CHT block, AI-2 QS modul)
Cc1ccn(CC(=O)N2CCCC(N3CCN(c4cccc(Cl)c4)CC3)C2)n1 (centres undefined)	ALR H2O2 inh 99
CN(CC(=O)Nc1ccc(Cl)c(C(F)(F)F)c1)C(=O)C1CCCO1 (centres undefined)	none (no result: CHT PAM, CHT block, AI-2 QS modul)
C[C@H](NC(=O)OC(C)(C)C)c1nnc(SCC(=O)Nc2cccc(Cl)c2)o1	ALR H2O2 inh 96
COc1cc(/C=N\NS(=O)(=O)c2ccccc2)cc(OC)c1OC	none
OC1(Cc2ccccc2)CCNCC1	none
O=c1oc(-c2ccccc2Cl)nc2ccsc12	AI-2 QS modul -82.8
CC(=O)NS(=O)(=O)c1ccc(NC(=O)/C=C/c2cn(-c3ccccc3)nc2-c2ccccc2)cc1	ALR H2O2 inh 98
CC12CN(C(=O)c3ccc([N+](=O)[O-])cc3)CC(C)(CN(C(=O)c3ccc([N+](=O)[O-])cc3)C1)C2=O	none
CCOC(=O)C1=C(C)NC(=O)CC1c1cc2c(cc1[N+](=O)[O-])OCO2 (centres undefined)	ALR H2O2 inh 91
COC(=O)c1ccc(Oc2c(F)c(F)nc(N3CCOCC3)c2F)cc1	none
CCOC(=O)c1c(N)sc(N)c1C(=O)OCC	none
CC1CCN(S(=O)(=O)c2cccc(C(=O)Nc3nncs3)c2)CC1	none
CCCCn1c(=O)[nH]c(=O)c2c1nc(-c1ccc(C)c([N+](=O)[O-])c1)n2CC	ALR H2O2 inh 96.1
CC(=O)SC1CC(=O)N(c2ccc(C(C)(C)C)cc2)C1=O (centres undefined)	ALR H2O2 inh 98
COc1ccc(CCNC(=S)NCc2ccc(Cl)c(Cl)c2)cc1OC	none
CC(=O)c1cc(Cc2csc(C(C)=O)c2)cs1	PREPL inh 53
CC(C)n1c(=S)[nH]c2ccccc2c1=O	none
Cn1c(-c2ccccc2)cc(=O)c2ccccc21	none
Cn1c(-c2ccc(F)cc2)cnc1NCc1ccc(F)cc1	ALR H2O2 inh 91
COc1ccc(SC[C@H](Cc2ccccc2)N2CC[C@@H](C(C)(C)C)CCC2=O)cc1	ALR H2O2 inh 99 (no result: CHT PAM, CHT block, AI-2 QS modul)
Cc1ccc(-c2ccc(CCC(=O)O)n2NC(=O)c2cccs2)cc1	ALR H2O2 inh 99
Oc1c(CN2CCCCC2)cc(Br)c2cccnc12	AI-2 QS modul -87 (no result: ALR H2O2 inh)
COc1cc(NC(=O)c2ccccc2-c2ccccc2)cc(OC)c1	none
COC(=O)c1ccc(/C=N\N2CCN(c3ccccc3)CC2)cc1	none (no result: PREPL inh)
COc1cccc(/C=N/NC(=O)c2ccc3nc[nH]c3c2)c1	ALR H2O2 inh 92.6
Cc1cccc2nc3c(nc12)CCCC3	none (no result: ALR H2O2 inh)
CCC(C)(C)NS(=O)(=O)c1cc(CN2C(=O)c3cccnc3C2=O)ccc1OC	none
O=C(c1ccccc1)c1coc2ccc(O)c(Cl)c12	ALR H2O2 inh 99
CC(=O)NS(=O)(=O)c1ccc(N=c2ssc3c2-c2cc(C)c(C)cc2NC3(C)C)cc1	ALR H2O2 inh 99
Cc1ccc(CN2C(=O)N/C(=C\c3ccc(N4CCOCC4)cc3)C2=O)cc1	PREPL inh 71 (no result: ALR H2O2 inh)
COc1cccc(-c2csc(N3CCN(CC(=O)Nc4ccc5c(c4)OCO5)CC3)n2)c1	PREPL inh 55 (no result: ALR H2O2 inh)
Cc1cc(Nc2ccc(Cl)cc2)n2ncnc2n1	none (no result: PREPL inh)
CC(NC(=O)C(=O)N1CCOCC1)C(c1cccs1)N1CCN(c2ccccc2)CC1 (centres undefined)	ALR H2O2 inh 98.2
